Results filed as inconclusive are left out. Calls of active or inactive are those of the source. How the source made its calls, unless noted: active means hit-call score of the fitted dose curve at least 0.9, where 1 is the maximum; inconclusive means response in the unintended direction; inactive means score below 0.9.
Assays:
[1] = target: Retinoic acid receptor RXR-alpha (Homo sapiens) (UniProt P19793); experiment: ATG_RXRa_TRANS: Attagene TRANS-FACTORIAL HepG2 Assay for human Retinoid X Receptor alpha (RXRa) (AID 2283012)
Retinoic acid receptor RXR-alpha (Homo sapiens), sequence (P19793 whole entry, looked up, the tested form may be a part): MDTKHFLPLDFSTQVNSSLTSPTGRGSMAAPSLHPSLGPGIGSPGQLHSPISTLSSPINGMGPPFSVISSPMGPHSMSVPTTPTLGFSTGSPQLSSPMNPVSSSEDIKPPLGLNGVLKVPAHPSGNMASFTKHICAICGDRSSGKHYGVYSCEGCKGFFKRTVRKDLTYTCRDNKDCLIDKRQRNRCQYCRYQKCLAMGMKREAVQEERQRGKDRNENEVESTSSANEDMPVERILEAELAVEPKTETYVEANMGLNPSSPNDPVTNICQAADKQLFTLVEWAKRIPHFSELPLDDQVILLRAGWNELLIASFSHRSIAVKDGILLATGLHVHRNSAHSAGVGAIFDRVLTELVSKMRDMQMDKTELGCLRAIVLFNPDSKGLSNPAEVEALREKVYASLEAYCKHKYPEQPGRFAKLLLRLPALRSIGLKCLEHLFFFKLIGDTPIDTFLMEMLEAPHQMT
Summary of the method: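 HepG2 cells transiently transfected with GAL4-UAS reporter units and chimeric RXRa-Gal4 protein, treated 24 h. Reporter mRNA measured by RT-PCR, fluorescent labelling, HpaI digestion and capillary electrophoresis. Induction fitted against DMSO.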

[2] = target: human Thyroid Receptor alpha (THRa1), THRA (gene 7067) (UniProt P10827); experiment: ATG_THRa1_TRANS: Attagene TRANS-FACTORIAL HepG2 Assay for human Thyroid Receptor alpha (THRa1) (AID 2283014)
human Thyroid Receptor alpha (THRa1), THRA (gene 7067), sequence (P10827 whole entry, looked up, the tested form may be a part): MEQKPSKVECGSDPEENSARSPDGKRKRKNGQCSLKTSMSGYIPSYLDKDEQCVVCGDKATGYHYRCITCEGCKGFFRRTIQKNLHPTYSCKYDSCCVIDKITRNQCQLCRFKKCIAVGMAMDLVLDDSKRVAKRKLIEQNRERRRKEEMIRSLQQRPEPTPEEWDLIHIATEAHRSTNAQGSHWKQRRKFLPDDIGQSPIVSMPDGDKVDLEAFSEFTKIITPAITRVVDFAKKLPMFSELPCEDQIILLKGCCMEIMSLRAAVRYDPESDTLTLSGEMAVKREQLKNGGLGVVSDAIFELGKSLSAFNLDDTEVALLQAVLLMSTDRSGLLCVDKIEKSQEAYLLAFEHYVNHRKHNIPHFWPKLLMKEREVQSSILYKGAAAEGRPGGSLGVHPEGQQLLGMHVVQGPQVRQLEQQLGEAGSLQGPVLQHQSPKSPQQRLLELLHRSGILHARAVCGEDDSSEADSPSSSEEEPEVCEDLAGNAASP
Summary of the method: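 Transcripts from GAL4-UAS-driven reporters, measured after 24 h compound exposure by RT-PCR plus capillary electrophoresis of 6-FAM-labeled fragments, were fitted for gain of signal relative to DMSO. Cells: transiently transfected HepG2 expressing NR-Gal4 chimeras.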

[3] = target: human Vitamin D Receptor (VDR), VDR (gene 7421) (UniProt P11473); experiment: ATG_VDR_TRANS: Attagene TRANS-FACTORIAL HepG2 Assay for human Vitamin D Receptor (VDR) (AID 2283022)
human Vitamin D Receptor (VDR), VDR (gene 7421), sequence (P11473 whole entry, looked up, the tested form may be a part): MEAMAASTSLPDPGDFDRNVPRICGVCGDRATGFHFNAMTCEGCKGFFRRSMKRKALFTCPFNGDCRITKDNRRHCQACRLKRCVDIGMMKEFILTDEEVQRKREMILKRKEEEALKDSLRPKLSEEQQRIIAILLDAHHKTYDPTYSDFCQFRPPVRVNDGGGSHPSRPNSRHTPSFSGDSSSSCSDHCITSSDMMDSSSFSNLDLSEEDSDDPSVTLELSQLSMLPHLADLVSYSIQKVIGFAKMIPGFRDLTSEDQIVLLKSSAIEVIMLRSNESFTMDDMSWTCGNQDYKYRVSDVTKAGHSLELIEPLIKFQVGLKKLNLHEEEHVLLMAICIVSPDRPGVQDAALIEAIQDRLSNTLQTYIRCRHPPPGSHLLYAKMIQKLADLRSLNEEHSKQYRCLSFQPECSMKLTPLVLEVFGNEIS
Summary of the method: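 Transactivation by an exogenous VDR-Gal4 chimera in transiently transfected HepG2 cells was measured as reporter transcript level 24 hours after chemical treatment. RT-PCR products were analysed by capillary electrophoresis and fitted in the positive direction relative to DMSO.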

[4] = read-out: E-selectin (Homo sapiens) (UniProt P16581); experiment: BSK_3C_Eselectin: BioMAP Diversity Plus: 3C Assay for Eselectin Biomarker Activity (AID 2283015; active means hit-call score of the fitted dose curve at least 0.9, where 1 is the maximum; inactive means score below 0.9); settings: primary human endothelial cells (HUVEC); actives raise or lower the signal
Summary of the method: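 E-selectin ELISA readout, fitted bidirectionally relative to DMSO, taken 24 h post-dosing in HUVEC cultures of the 3C system. Overt cytotoxicity tracked with sulforhodamine B staining of parallel wells.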

[5] = read-out: Interleukin-1 alpha (IL1a), IL1A (gene 3552); experiment: BSK_BE3C_IL1a: BioMAP Diversity Plus: BE3C Assay for Interleukin-1 alpha (IL1a) Biomarker Activity (AID 2283016; active means hit-call score of the fitted dose curve at least 0.9, where 1 is the maximum; inactive means score below 0.9); settings: primary human bronchial epithelial cells; actives raise or lower the signal
Summary of the method: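 Human primary bronchial epithelial cells, 24 h chemical exposure; IL-1a quantified by ELISA, fitted bidirectionally against DMSO. Cytotoxicity assessed in parallel by SRB total-protein staining at the time of measurement.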

[6] = read-out: Monocyte Chemoattractant Protein-1 (MCP1), CCL2 (gene 6347); experiment: BSK_3C_MCP1: BioMAP Diversity Plus: 3C Assay for Monocyte Chemoattractant Protein-1 (MCP1) Biomarker Activity (AID 2283017; active means hit-call score of the fitted dose curve at least 0.9, where 1 is the maximum; inactive means score below 0.9); settings: primary human endothelial cells (HUVEC); actives raise or lower the signal
Summary of the method: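 MCP-1 was measured by ELISA 24 h after dosing in primary HUVEC 3C cultures and fitted in both directions relative to DMSO; cytotoxicity was checked by SRB total-protein staining in parallel wells.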

[7] = read-out: Monocyte Chemoattractant Protein-1 (MCP1), CCL2 (gene 6347); experiment: BSK_4H_MCP1: BioMAP Diversity Plus: 4H Assay for Monocyte Chemoattractant Protein-1 (MCP1) Biomarker Activity (AID 2283018; active means hit-call score of the fitted dose curve at least 0.9, where 1 is the maximum; inactive means score below 0.9); settings: primary human endothelial cells (HUVEC); actives raise or lower the signal
Summary of the method: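 Human umbilical vein endothelial cells (4H system) exposed to chemicals for 24 h in 96-well format. MCP-1 measured by ELISA; bidirectional fitting against DMSO, with SRB total-protein staining in parallel cultures for cytotoxicity.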

[8] = read-out: Human Leukocyte Antigen - DR isotype (HLADR), HLA-DRA (gene 3122); experiment: BSK_3C_HLADR: BioMAP Diversity Plus: 3C Assay for Human Leukocyte Antigen - DR isotype (HLADR) Biomarker Activity (AID 2283019; active means hit-call score of the fitted dose curve at least 0.9, where 1 is the maximum; inactive means score below 0.9); settings: primary human endothelial cells (HUVEC); actives raise or lower the signal
Summary of the method: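 Bidirectional fitting against DMSO was applied to the HLA-DR ELISA signal from human umbilical vein endothelial cells, 24 h post-dose. Cytotoxicity came from parallel SRB total-protein staining; 3C proliferation was counted by SRB at 48 h.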

[9] = read-out: Interleukin-8 (IL8), CXCL8 (gene 3576); experiment: BSK_3C_IL8: BioMAP Diversity Plus: 3C Assay for Interleukin-8 (IL8) Biomarker Activity (AID 2283020; active means hit-call score of the fitted dose curve at least 0.9, where 1 is the maximum; inactive means score below 0.9); settings: primary human endothelial cells (HUVEC); actives raise or lower the signal
Summary of the method: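 Primary human umbilical vein endothelial cells were dosed for 24 h. IL-8 was quantified by ELISA and fitted bidirectionally against DMSO. Cytotoxicity was assessed in parallel cultures by SRB staining at 560 nm.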

[10] = read-out: Monokine induced gamma interferon (MIG), CXCL9 (gene 4283); experiment: BSK_3C_MIG: BioMAP Diversity Plus: 3C Assay for Monokine induced gamma interferon (MIG) Biomarker Activity (AID 2283021; active means hit-call score of the fitted dose curve at least 0.9, where 1 is the maximum; inactive means score below 0.9;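 on AC50: MIG protein level measured by immunoassay in the treated endothelial cultures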); settings: primary human endothelial cells (HUVEC); actives raise or lower the signal
Summary of the method: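 HUVEC primary endothelial cultures dosed with chemical; MIG quantified by ELISA at 24 h. Data fitted bidirectionally against DMSO control, with parallel SRB total-protein staining for cytotoxicity.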

[11] = BSK_3C_SRB: Viability Assessment in the BioMAP Diversity Plus: 3C Assay (AID 2283023; active means hit-call score of the fitted dose curve at least 0.9, where 1 is the maximum; inactive means score below 0.9;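 further: fitted both ways against DMSO so a hit may be signal rise or drop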); settings: primary human endothelial cells (HUVEC)
Summary of the method: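 Cytotoxicity readout in parallel HUVEC 3C cultures: after 24 h compound exposure, cells fixed with 10% TCA, stained with 0.1% SRB and read at 560 nm. Gain or loss relative to DMSO fitted.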

[12] = read-out: Matrix Metallopeptidase 1 (MMP1), MMP1 (gene 4312); experiment: BSK_BE3C_MMP1: BioMAP Diversity Plus: BE3C Assay for Matrix Metallopeptidase 1 (MMP1) Biomarker Activity (AID 2283024; active means hit-call score of the fitted dose curve at least 0.9, where 1 is the maximum; inactive means score below 0.9); settings: primary human bronchial epithelial cells; actives raise or lower the signal
Summary of the method: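 Human primary bronchial epithelial cells (BE3C system) dosed for 24 h; MMP-1 quantified by ELISA. Bidirectional fit against DMSO; cytotoxicity tracked in parallel cultures by SRB total-protein staining.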

[13] = BSK_3C_Vis: BioMAP Diversity Plus: 3C Assay for Morphology Visualization (AID 2283025; active means hit-call score of the fitted dose curve at least 0.9, where 1 is the maximum; inactive means score below 0.9;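 further: fitted both ways so gain or loss versus DMSO counts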;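 on AC50: light microscopy image of cell morphology used as background control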); settings: primary human endothelial cells (HUVEC)
Summary of the method: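 Human umbilical vein endothelial cell morphology was inspected by light microscopy 24 h after chemical dosing; scored bidirectionally relative to DMSO.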

[14] = read-out: Pselectin, SELP (gene 6403); experiment: BSK_4H_Pselectin: BioMAP Diversity Plus: 4H Assay for Pselectin Biomarker Activity (AID 2283026; active means hit-call score of the fitted dose curve at least 0.9, where 1 is the maximum; inactive means score below 0.9); settings: primary human endothelial cells (HUVEC); actives raise or lower the signal
Summary of the method: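 Primary human umbilical vein endothelial cells were treated 24 h, and cell-surface P-selectin was then quantified by ELISA. Bidirectional fit versus DMSO; cytotoxicity checked in parallel cultures by SRB total-protein staining.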

[15] = BSK_4H_SRB: Viability Assessment in the BioMAP Diversity Plus: 4H Assay (AID 2283027; active means hit-call score of the fitted dose curve at least 0.9, where 1 is the maximum; inactive means score below 0.9;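 further: cells exposed to compound for 24 h before staining; curves fitted both ways versus DMSO so AC50 may be loss or gain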); settings: primary human endothelial cells (HUVEC)
Summary of the method: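 Human umbilical vein endothelial cells were dosed with chemical and, after 24 h, fixed with 10% TCA, stained with 0.1% sulforhodamine B, and read at 560 nm to give total protein as a cytotoxicity measure. Bidirectional fitting relative to DMSO control.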

[16] = read-out: Urokinase-type plasminogen activator receptor (uPAR), PLAUR (gene 5329); experiment: BSK_4H_uPAR: BioMAP Diversity Plus: 4H Assay for Urokinase-type plasminogen activator receptor (uPAR) Biomarker Activity (AID 2283030; active means hit-call score of the fitted dose curve at least 0.9, where 1 is the maximum; inactive means score below 0.9); settings: primary human endothelial cells (HUVEC); actives raise or lower the signal
Summary of the method: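 uPAR level read by ELISA on HUVEC cultures (BioMAP 4H) 24 h post-dosing, analyzed for gain or loss relative to DMSO. Parallel SRB staining assessed overt cytotoxicity.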

[17] = read-out: Vascular endothelial growth factor receptor 2 (Homo sapiens) (UniProt P35968); experiment: BSK_4H_VEGFRII: BioMAP Diversity Plus: 4H Assay for Vascular endothelial growth factor receptor 2 (VEGFR2) Biomarker Activity (AID 2283031; active means hit-call score of the fitted dose curve at least 0.9, where 1 is the maximum; inactive means score below 0.9); settings: primary human endothelial cells (HUVEC); actives raise or lower the signal
Summary of the method: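 Measured by ELISA after 24 h of compound treatment: VEGFR2 on primary human umbilical vein endothelial cells, fitted in both directions relative to DMSO. Parallel cultures received SRB staining (560 nm) for overt cytotoxicity.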

[18] = read-out: Human Leukocyte Antigen - DR isotype (HLADR), HLA-DRA (gene 3122); experiment: BSK_BE3C_HLADR: BioMAP Diversity Plus: BE3C Assay for Human Leukocyte Antigen - DR isotype (HLADR) Biomarker Activity (AID 2283032; active means hit-call score of the fitted dose curve at least 0.9, where 1 is the maximum; inactive means score below 0.9); settings: primary human bronchial epithelial cells; actives raise or lower the signal
Summary of the method: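 Human primary bronchial epithelial cells (BE3C system) exposed to compound for 24 hours; cell-surface HLA-DR measured by ELISA, fitted bidirectionally relative to DMSO. Total protein by SRB in parallel cultures tracked cytotoxicity.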

[19] = target: human Retinoid X Receptor beta (RXRb), RXRB (gene 6257) (UniProt P28702); experiment: ATG_RXRb_TRANS: Attagene TRANS-FACTORIAL HepG2 Assay for human Retinoid X Receptor beta (RXRb) (AID 2283013)
human Retinoid X Receptor beta (RXRb), RXRB (gene 6257), sequence (P28702 whole entry, looked up, the tested form may be a part): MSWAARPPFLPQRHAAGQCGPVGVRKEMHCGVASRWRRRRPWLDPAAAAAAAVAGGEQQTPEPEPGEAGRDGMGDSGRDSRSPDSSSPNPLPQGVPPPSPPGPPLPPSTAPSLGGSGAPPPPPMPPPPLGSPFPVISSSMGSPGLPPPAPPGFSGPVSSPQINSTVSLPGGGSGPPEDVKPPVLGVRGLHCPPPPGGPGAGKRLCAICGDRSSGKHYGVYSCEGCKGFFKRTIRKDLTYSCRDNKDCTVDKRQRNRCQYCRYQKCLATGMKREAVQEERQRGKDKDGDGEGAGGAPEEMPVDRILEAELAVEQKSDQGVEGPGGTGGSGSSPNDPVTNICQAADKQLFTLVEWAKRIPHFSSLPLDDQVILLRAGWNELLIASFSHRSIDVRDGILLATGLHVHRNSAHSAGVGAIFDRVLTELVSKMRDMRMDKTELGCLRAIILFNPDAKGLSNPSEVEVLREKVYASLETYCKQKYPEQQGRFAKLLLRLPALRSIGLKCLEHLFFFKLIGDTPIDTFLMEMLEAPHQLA
Summary of the method: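 HepG2 cells were transiently transfected with multiplexed GAL4-UAS reporters and a chimeric RXRb-Gal4 construct, then exposed for 24 h. Reporter mRNA was quantified by RT-PCR, FAM labeling, HpaI digestion and capillary electrophoresis; gain of signal was scored against DMSO.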

Measured: AC50

E-selectin (Homo sapiens), sequence (P16581 whole entry, looked up): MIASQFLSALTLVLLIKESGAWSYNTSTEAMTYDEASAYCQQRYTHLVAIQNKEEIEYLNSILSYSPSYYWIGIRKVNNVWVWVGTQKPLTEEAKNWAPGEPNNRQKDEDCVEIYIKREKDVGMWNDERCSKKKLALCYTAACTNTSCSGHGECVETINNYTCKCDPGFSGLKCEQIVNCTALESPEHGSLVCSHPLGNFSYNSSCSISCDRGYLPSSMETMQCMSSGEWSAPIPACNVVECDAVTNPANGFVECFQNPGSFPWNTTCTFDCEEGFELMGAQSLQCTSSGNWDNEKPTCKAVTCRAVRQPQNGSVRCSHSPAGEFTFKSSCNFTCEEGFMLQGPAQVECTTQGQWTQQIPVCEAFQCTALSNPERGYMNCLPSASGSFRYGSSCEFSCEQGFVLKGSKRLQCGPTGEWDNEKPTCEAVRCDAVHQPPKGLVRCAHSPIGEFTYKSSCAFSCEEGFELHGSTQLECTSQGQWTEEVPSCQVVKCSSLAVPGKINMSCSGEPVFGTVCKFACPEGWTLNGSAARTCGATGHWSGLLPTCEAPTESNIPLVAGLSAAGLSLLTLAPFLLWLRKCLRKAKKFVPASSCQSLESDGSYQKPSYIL

O=C(c1ccccc1)c1ccc(O)c(O)c1O
inactive: [1] | [2] | [3]

Cc1oncc1C(=O)Nc1ccc(C(F)(F)F)cc1
inactive: [1] | [2]

CCCCCCOC(=O)C(C)CC (configuration not stated)
inactive: [1] | [2]

CC(C)COC(=O)C=Cc1ccccc1
inactive: [1] | [2] | [3]

O=C1CCC(=O)N1Cl
inactive: [1] | [2] | [3]

COC(F)(F)C(F)(C(F)(F)F)C(F)(F)F
inactive: [1] | [2] | [3]

CCOC(=O)N1CCC(=C2c3ccc(Cl)cc3CCc3cccnc32)CC1
inactive: [1] | [3]

c1ccc2c(c1)ccc1ncccc12
active: [4] 16.4 µM | [5] 20 µM | [6] 5.9 µM | [8] 20 µM | [11] 14.3 µM | [13] 38.9 µM | [14] 20 µM | [15] 20 µM | [16] 20 µM
inactive: [1] | [7] | [9] | [10] | [12] | [17] | [18]

O=C(C(Cl)Cl)N1CCOC12CCCCC2
inactive: [1] | [3]

O=C(Cl)c1cc(C(=O)Cl)cc(C(=O)Cl)c1
inactive: [1] | [2] | [17]
active: [4] 15.1 µM | [5] 29.5 µM | [6] 11.6 µM | [7] 12.8 µM | [8] 10.5 µM | [9] 9.93 µM | [10] 29.3 µM | [11] 20 µM | [12] 20 µM | [13] 12.5 µM | [14] 11.6 µM | [15] 26.8 µM | [16] 20 µM | [18] 28.8 µM

COCCOCCOCCOCCOC
inactive: [1] | [3]

NNC(=O)c1cccc(C(=O)NN)c1
inactive: [19] | [2] | [3]

CC(C)c1ccc2c(c1)CC[C@H]1[C@](C)(CN)CCC[C@]21C
inactive: [3]
active: [1] 6.76 µM

C/C=C\C/C=C/CCCCCCCCOC(C)=O
active: [4] 19.6 µM | [5] 12.1 µM | [8] 27 µM | [14] 20 µM | [15] 12.7 µM | [18] 25.7 µM
not listed: [19]
inactive: all other assays above

O=C(O)c1cc(Cl)cc([N+](=O)[O-])c1Cl
inactive: [1] | [2] | [3]

Cc1cc(O)c(Cl)c(C)c1Cl
inactive: [19]

COc1cc(C)ccc1C(C)C
active: [19] 100 µM
inactive: [2]

O=C(OCC1CCC2OC2C1)C1CCC2OC2C1 (configuration not stated)
inactive: [19]

CCOC(F)(F)C(F)(F)C(F)(F)C(F)(F)F
inactive: [1] | [3]

CC(=O)OC1C2(C)CCC(C2)C1(C)C (configuration not stated)
inactive: [19] | [2]

O=C(O)c1ccccc1Nc1cccc(C(F)(F)F)c1
inactive: [1] | [2] | [3]
